This note sets out measurements from PubChem BioAssay (NCATS).

The nature of assay [1]: Cell Viability - Hek293 (AID 427;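 active means compounds whose dose-response curve shows a full or clear partial loss of cell viability, called from curve shape rather than a numeric limit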;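 further: potency means the concentration at half of the fitted maximal effect; cells exposed to compound for 40 hours at 37 °C before reading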). The following applies: qHTS. An outline of the steps: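 Luminescent ATP read-out (CellTiter-Glo, 20 min RT) after 40 hr compound exposure at 37 °C in complete medium. Signal normalized to DMSO (basal) and 100 uM tamoxifen (100% inhibition); concentration-response fitted with the standard Hill equation to give AC50.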
Assay [2] can be described thus: Cell Viability - N2a (AID 540).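 Further: cells exposed to compound for 40 h at 37 °C; nearly all actives have a fitted effect of over 45% in size.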 Further: potency means the concentration at half of the fitted maximal effect.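 On activity change, negative = cytotoxicity: plate controls were DMSO alone for no effect and tamoxifen control for full effect.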 The following applies: N2a mouse neuroblastoma cell viability; activity change, negative = cytotoxicity: at 92.2 µM (top of the series). In outline:
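In this qHTS cytotoxicity screen, ATP-dependent luciferase luminescence reports viable N2a cells after a 40 hr compound exposure in complete culture medium. Potencies are AC50 values from standard Hill equation fits.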

Assay [3] is described as follows: Cell Viability - H-4-II-E (AID 543).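 Further: cells exposed to compound for 40 hours; nearly all actives have a fitted effect of over 35% in size.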 Further: potency means the concentration at half of the fitted maximal effect. Conditions: H-4-II-E rat hepatoma viability; series mostly up to 92.2 µM. In outline: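 AC50 from Hill-modelled qHTS concentration-response curves. H-4-II-E rat hepatoma cells in complete medium, 40 hr exposure at 37 °C, viability by CellTiter-Glo ATP luminescence.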
A short description of assay [4]: Cellular Toxicity (caspase-3) SHSY5Y (AID 657). The following applies: SH-SY5Y caspase-3 activation, DMSO zero, 10 µM staurosporine = 100%; series mostly up to 91.7 µM. An outline of the steps: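 qHTS, SH-SY5Y, 1500 cells/well, 5 h pre-incubation 37 °C; compound 16 h 37 °C; Caspase-Glo 3/7 1 h RT; luminescence. Norm.: DMSO = 0, 10 uM staurosporine = 100%. Hill fit → AC50.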

Assay [5] is described as follows: Cellular Toxicity (caspase-3) Mesangial (AID 660).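 Further: combined caspase 3 and 7 activity read by Caspase-Glo luminescence; cells exposed to compound for 16 h before the caspase read.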 The following applies: mesangial cells, normalized: DMSO 0%, 100 µM tamoxifen 100%; series mostly up to 91.7 µM. In outline: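 AC50 values come from Hill-equation fits of caspase 3/7 activation, measured as Caspase-Glo luminescence in human glomerular mesangial cells exposed to compound for 16 h at 37 °C; 100% set by 100 uM tamoxifen.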

Assay [6] can be described thus: Cellular Toxicity (caspase-3) SK-N-SH (AID 661). Further: potency means the concentration at half of the fitted maximal effect. Conditions: SK-N-SH caspase-3 activation, qHTS; series mostly up to 91.7 µM. In outline:
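Apoptosis readout in SK-N-SH neuroblastoma: Caspase-Glo 3/7 luminescence following 16 hr treatment in complete culture medium. Normalization used DMSO and 10 uM staurosporine controls.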
A general note: Quantitative high-throughput screening tests each substance at several concentrations.

Assay [7] is described as follows: Cellular Toxicity (caspase-3) Renal Proximal Tubule (AID 667).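 Further: cells exposed to compound for 16 hours at 37 °C before detection.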 The following applies: renal proximal tubule cells; series mostly up to 91.7 µM. In outline:
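AC50 derived by standard Hill fit of concentration-response data, normalized between DMSO basal and 10 uM staurosporine as 100% stimulation. Cells: primary rat kidney proximal tubule, 16 h treatment at 37 °C.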

A short description of assay [8]: Cell Viability - LYMP1-003 - Assay at 24 hr (AID 963).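 Further: plate controls were DMSO only for no effect and tetraoctylammonium bromide positive control for full effect.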 Conditions: LYMP1-003 lymphoblastoid cell viability; series mostly up to 92.2 µM. In outline:
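The lymphoblastoid line was treated with titrated compounds for 24 hours, and viable cell number estimated from luciferase-based ATP luminescence.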

The nature of assay [9]: Cell Viability - LYMP2-003 (AID 965).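 Further: cells exposed to compounds for 24 h before reading; nearly all actives have a fitted effect of over 50% in size.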 Further: potency means the concentration at half of the fitted maximal effect.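 On activity change, negative = cytotoxicity: 0% = DMSO only and full effect = 92 µM tetraoctylammonium bromide.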 The following applies: LYMP2-003 lymphoblastoid cell viability; series mostly up to 92.2 µM. In outline: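 Seed 2500 lymphoblastoid cells/well; incubate 5 hr, 37 C; add compounds; incubate 24 hr, 37 C; add CellTiter-Glo, 30 min RT; read luminescence. AC50 from Hill fit.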
A short description of assay [10]: Cell Viability - LYMP2-005 (AID 967).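 Further: cells exposed to compound for 24 h at 37 °C.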 Further: potency means the concentration at half of the fitted maximal effect. The following applies: LYMP2-005 lymphoblastoid cell viability; series mostly up to 92.2 µM. An outline of the steps: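 Acute cytotoxicity is scored as a concentration-dependent drop in intracellular ATP in human lymphoblastoid LYMP2-005 cells after 24 h compound treatment. ATP is quantified by luciferase luminescence, and AC50 is derived by Hill-equation modelling.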

The nature of assay [11]: Cell Viability - LYMP2-009 (AID 968).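 Further: cells exposed to compound for 24 h at 37 °C; nearly all actives have a fitted effect of over 55% in size.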 Further: potency means the concentration at half of the fitted maximal effect. The following applies: LYMP2-009 lymphoblastoid cell viability; series mostly up to 92.2 µM.
Assay [12] in a line: Cell Viability - LYMP2-013 (AID 970).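 Further: cells exposed to compound for 24 h at 37 °C; nearly all actives have a fitted effect of over 55% in size.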 Further: potency means the concentration at half of the fitted maximal effect. The following applies: LYMP2-013 lymphoblastoid cells viability; series mostly up to 92.2 µM. An outline of the steps: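 In complete culture medium, human lymphoblastoid cells were dosed for 24 hr at 37 C, with tetraoctylammonium bromide (6.4pM to 92 uM) as positive control. Viability reflects luciferase-based ATP signal; AC50 derived from concentration-response curves.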

Assay [13] is described as follows: Cell Viability - LYMP2-017 (AID 972).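 Further: cells exposed to compound for 24 hours at 37 °C; nearly all actives have a fitted effect of over 55% in size.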 Further: potency means the concentration at half of the fitted maximal effect. On activity change, negative = cytotoxicity: on the % scale 0 is the no-effect control and ±100 the full control effect. The following applies: LYMP2-017 lymphoblastoid cell viability; series mostly up to 92.2 µM. An outline of the steps:
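In this qHTS format, lymphoblastoid cells in complete medium receive test compound for a day at 37 C before ATP content is quantified by luciferase luminescence. Reported AC50 figures come from standard Hill-equation curve fitting.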

Assay [14] in a line: Cell Viability - LYMP2-023 (AID 975).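 Further: cells exposed to compound for 24 hours at 37 °C; nearly all actives have a fitted effect of over 55% in size.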 Further: potency means the concentration at half of the fitted maximal effect.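 On activity change, negative = cytotoxicity: cellular ATP measured by luciferase luminescence as viability proxy; plate controls were DMSO only for no effect and 92 µM tetraoctylammonium bromide control for full effect.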 Conditions: LYMP2-023 lymphoblastoid cell viability; series mostly up to 92.2 µM. In outline:
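In this qHTS, ATP-based luciferase luminescence (CellTiter-Glo) is quantified in human lymphoblastoid cells after 24 hr compound treatment at 37 C; tetraoctylammonium bromide serves as positive control. Concentration-response curves are Hill-fitted to give AC50.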

The nature of assay [15]: Cell Viability - LYMP2-016 (AID 984). Further: potency means the concentration at half of the fitted maximal effect. On activity change, negative = cytotoxicity: on the % scale 0 is the no-effect control and ±100 the full control effect. The following applies: LYMP2-016 lymphoblastoid cell viability, qHTS; series mostly up to 92.2 µM. In outline:
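Cells were seeded at 2500 per well and rested 5 hr before a 24 hr compound exposure at 37 C. Viability was then gauged as cellular ATP by luciferase luminescence, with AC50 values fitted to the Hill equation.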

The target in assay [16] is Vitamin D3 receptor (Homo sapiens) (UniProt P11473). The experiment in a line: qHTS assay for small molecule antagonists of vitamin D receptor signaling (AID 588541; calls by dose curve;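 further: receptor activated by calcitriol during compound treatment; on the % scale 0 is the no-effect control and ±100 the full control effect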). The following applies: HEK293T VDR-UAS-bla, beta-lactamase ratio, antagonist mode; series mostly up to 76.7 µM. In outline:
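VDR-UAS-bla HEK293T cells in 2% charcoal-stripped FBS were stimulated with 1-alpha,25-dihydroxyvitamin D3 (3 nM final) plus compound for 16 h at 37 C. The beta-lactamase CCF4 readout was normalized to 50 nM agonist and DMSO, and Hill fits gave IC50.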

Assay [17] is described as follows: qHTS assay for small molecule agonists of retinoid X receptor alpha signaling (AID 588544). The following applies: HEK293T RXRa-UAS-bla, beta-lactamase reporter, 18 h; 530 nm emission.
Assay [18] is described as follows: qHTS assay for small molecule activators of the p53 signaling pathway (AID 651743; active means well fitted activation curve with a large enough effect in the signal ratio, not every such curve was filed as active; the % refers to the signal ratio; further: potency means the concentration at half of the fitted maximal effect; on activation: % of control where 0% means no effect). The following applies: HCT-116 p53RE-bla, beta-lactamase FRET ratio, 16 h; activation: stronger effect = higher value. An outline of the steps: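 Reporter: beta-lactamase driven by p53 response elements, stably integrated in HCT-116 cells. Cells seeded at 4,000/well, 5 h preincubation, compound (DMSO) 16 h at 37 C; B/G FRET substrate 2 h RT; fluorescence intensity read.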

Assay [19] can be described thus: qHTS assay for small molecule agonists of the antioxidant response element (ARE) signaling pathway measured by Nrf2-dependant transcriptional activity - cell viability counter screen (AID 720653; active means well fitted curve in the direction sought with a large enough effect in the repeat runs; an effect the other way counts as inactive or inconclusive; further: on the % scale 0 is the no-effect control and ±100 the full control effect). Conditions: ARE-bla HepG2 viability, CellTiter-Glo ATP luminescence, 16 h; stronger effect = lower value. An outline of the steps: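 ARE-bla HepG2 cells treated with compounds for 16 h at 37C; this counter screen measures viability as intracellular ATP by CellTiter-Glo luminescence after 30 min at room temperature.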

The nature of assay [20]: qHTS assay for cell viability of HEK293 cells (AID 743288). Further: on the % scale 0 is the no-effect control and ±100 the full control effect; nearly all actives have a fitted effect of over 50% in size. The following applies: ATP luminescence (CellTiter-Glo), 18 h, stronger effect = lower value. An outline of the steps: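 Viable-cell counts were inferred from luciferase-based ATP content in HEK293 cells seeded at 2,000/well, pre-incubated ≥5 h, then dosed with DMSO-solubilised compounds for 18 h at 37 C.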

SMILES strings stand for the structures. Values joined by “and” are separate entries in the source; they are usually repeats but may differ in a detail not shown here. Equal values may be shown once. Inconclusive results are not listed. Active and inactive are the calls of the source. Unless noted, the call rests on the fitted dose curve; in most records, active means well fitted curve in the direction sought with a large enough effect; inconclusive means small, poorly fitted or top-dose-only effect, or another doubt; inactive means no such curve, though single readings can be large; an effect the other way counts as inactive or inconclusive.

Vitamin D3 receptor (Homo sapiens), sequence (P11473 whole entry, looked up): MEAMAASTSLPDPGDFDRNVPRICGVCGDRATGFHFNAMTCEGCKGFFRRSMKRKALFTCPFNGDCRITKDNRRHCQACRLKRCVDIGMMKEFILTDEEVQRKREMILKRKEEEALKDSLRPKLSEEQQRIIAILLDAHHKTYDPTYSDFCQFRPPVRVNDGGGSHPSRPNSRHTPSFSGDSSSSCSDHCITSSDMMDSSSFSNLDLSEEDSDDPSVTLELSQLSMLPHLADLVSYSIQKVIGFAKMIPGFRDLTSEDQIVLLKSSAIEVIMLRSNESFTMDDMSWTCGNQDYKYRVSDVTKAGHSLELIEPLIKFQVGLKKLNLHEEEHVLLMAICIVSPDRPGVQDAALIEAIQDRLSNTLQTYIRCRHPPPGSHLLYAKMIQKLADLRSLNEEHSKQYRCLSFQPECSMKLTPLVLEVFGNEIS

For `Nc1ccc([N+](=O)[O-])cc1N`, the Potency in assay [1] was > 92 µM (inactive). The Potency result in assay [2], in [3], in assay [6], in assay [9], in [10] and in [11] was “inactive” throughout. Besides, the Potency result in assay [12], in assay [13], in [14] and in assay [15] was “inactive” throughout. In addition, the compound was called inactive in [4], in [5], in assay [7], in assay [8] and in assay [16]. Also, the max response in [17] is -12.1%; in assay [19] it was 0.262% (inactive) and -5.88% (inactive); in [20], 7.69% (inactive) and 2.35% (inactive). Also, the activation in [18] is -2.47% (inactive).
For `N#C/C=C/C#N`, the Potency in assay [3] is 50.1 µM (active); in [9], 20 µM (active); in assay [10], 25.1 µM (active); in [11], 31.6 µM (active); in assay [12], 39.8 µM (active); in assay [13], 31.6 µM (active). Also, the Potency in [14] and in assay [15] was 39.8 µM (active) in each case. In addition, the result in assay [5] and in assay [7] was inactive.
In the case of `Oc1cc(Cl)c(Cl)c(Cl)c1Cl`, the figures for the Potency in assay [2] and in assay [18] were 31.6 µM (active) and 39.8 µM (active), respectively. Also, the result in assay [4], in assay [5], in assay [7] and in assay [8] was inactive. The Potency result in assay [6], in assay [10] and in assay [14] was “inactive” each time. In addition, the max response in [20] is -11.3% (inactive).
Take `CN(C)c1ccc(N=Nc2ccccc2)cc1`: the outcome in [4], in assay [5], in assay [7], in assay [8] and in assay [16] was inactive. The Potency result in [6], in assay [9], in assay [13] and in assay [14] was “inactive” throughout. The max response in assay [17] is -0.567%; in assay [19], -5.92% (inactive); in assay [20] it was -8.55% (inactive). For the same compound, in [18], the activation was -7.04% (inactive).
Turning to `Oc1cc(Cl)c(Cl)c(Cl)c1`, the Potency in assay [2] is 31.6 µM (active); in [3] it was 63.1 µM (active); in [18], 44.7 µM (active). The call in assay [4], in assay [5], in assay [8] and in assay [16] was inactive. For the same compound, the Potency entry in assay [6] and in assay [10] was “inactive” each time. In addition, the max response is -10.7% (inactive) in [19] and -15.1% (inactive) in assay [20].
On to `Nc1ccc(-c2ccc(N)c(Cl)c2)cc1Cl`, for which the Potency entry in assay [2], in assay [6], in assay [9], in assay [10], in [11] and in assay [12] was “inactive” throughout. Also, the Potency result in assay [13] and in assay [15] was “inactive” in each case. Further, the Potency in assay [3] was 31.6 µM (active). In addition, the compound was called inactive in assay [4], in assay [5], in assay [7], in [8] and in assay [16]. The activation in assay [18] was 14% (inactive) and 23.3% (inactive). The max response was -14% (inactive) and -8.08% (inactive) in [19]; -8.22% (inactive) and -17.1% (inactive) in assay [20].
On to `O=[N+]([O-])c1cccc(CCl)c1`, for which the results for the Potency in assay [1], in [3] and in [11] were > 92 µM (inactive), 50.1 µM (active) and 79.4 µM (active), respectively. The Potency result in [2], in [6], in assay [9], in assay [12], in [14] and in assay [15] was “inactive” throughout. Besides, the call in assay [4], in assay [5], in assay [7], in [8] and in assay [16] was inactive. Further, the max response in [17] is 10.9%; in assay [19], -3.2% (inactive); in assay [20], -20.5% (inactive).
Consider `Clc1ccc(C(c2ccccc2Cl)C(Cl)(Cl)Cl)cc1` (centres undefined), for which the call in [4], in [7] and in assay [16] was inactive. Moreover, the Potency entry in [6], in assay [10], in assay [11], in assay [12], in [14] and in [15] was “inactive” in each case. Moreover, the activation in assay [18] was 0.576% (inactive) and 10.5% (inactive). Moreover, the max response in assay [19] was -11.9% (inactive) and 2.81% (inactive).
As for `[C-]1=CC=CC1.[C-]1=CC=CC1.[Cl-].[Cl-].[Ti+4]`, the Potency entry in assay [2], in assay [3] and in assay [6] was “inactive” each time. Besides, the call in assay [4], in assay [5] and in assay [7] was inactive. Further, the max response in assay [19] was -7.58% (inactive); in [20], -17.8% (inactive).
On to `BrCC(Br)(Br)Br`, for which the result in assay [4], in assay [7], in assay [8] and in assay [16] was inactive. Moreover, the Potency in [6] is 25.1 µM (active); in [11], 31.6 µM (active); in [12], 25.1 µM (active); in assay [14], 20 µM (active). In addition, the Potency result in assay [9] was “inactive”. Also, the max response in assay [17] worked out at 19.6%. In addition, the activation in assay [18] was -0.838% (inactive).
On to `c1ccc2c(c1)ccc1cc3c(ccc4ccccc43)cc12`, for which the Potency in assay [18] is 39.8 µM (active).
